In all, about 2,100 compounds went through this assay and about 1,100 (52%) were called active. Inconclusive results (about 29%) are left out. Calls follow the shape of the dose curve; as a rule, active = well fitted inhibition curve with a large enough effect; inconclusive = small, poorly fitted or top-dose-only effect; inactive = no such curve, though single readings can be large or run the other way. The set was probably picked from earlier hits. This is one part of the list.
Potency is read from the fitted curve at half-maximal effect.

For this experiment, the target named is DNA dC->dU-editing enzyme APOBEC-3F (Homo sapiens) (UniProt Q8IUX4). The experiment in a line: qHTS for inhibitors of Vif-A3F interactions: Cherry picks counterscreen. Also: nearly all actives have a fitted effect of over 65% in size. The following applies: HeLa A3F-eYFP/Vif cells, eYFP fluorescence, 24 h; series mostly up to 46.1 µM. Summed up: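 HeLa cells stably expressing A3F-eYFP and Vif, cultured overnight, then treated 24 h at 37 degrees C with compounds at several concentrations; yellow fluorescence (488 nm Ex/500-530 nm Em) imaged on Acumen; MG132 positive control.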
DNA dC->dU-editing enzyme APOBEC-3F (Homo sapiens), sequence (Q8IUX4 whole entry, looked up): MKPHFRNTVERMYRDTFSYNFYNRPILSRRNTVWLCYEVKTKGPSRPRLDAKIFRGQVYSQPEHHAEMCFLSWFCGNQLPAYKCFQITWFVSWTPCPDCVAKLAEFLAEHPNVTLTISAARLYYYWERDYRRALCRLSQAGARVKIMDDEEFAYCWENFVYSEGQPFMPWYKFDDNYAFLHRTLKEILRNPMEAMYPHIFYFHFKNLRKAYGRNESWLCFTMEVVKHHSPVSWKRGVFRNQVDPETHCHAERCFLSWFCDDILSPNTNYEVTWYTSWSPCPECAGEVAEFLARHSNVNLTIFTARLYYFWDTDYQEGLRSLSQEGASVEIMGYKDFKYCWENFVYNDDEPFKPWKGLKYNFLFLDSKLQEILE
For orientation: qHTS replaces the single test concentration by a dilution series.
As to `CCC(=O)NC(c1ccc(OC)cc1)c1c(O)ccc2ccccc12` (configuration not stated), the Potency is 6.27 µM (active).

Regarding `CN(C)c1ccc(/C=C(/C(=O)c2ccc(Cl)cc2Cl)n2cncn2)cc1`, the Potency was 14 µM (active).

As to `CN1/C(=C\C=C2/SC(=S)N(CC(=O)O)C2=O)C(C)(C)c2ccccc21`, the Potency entry is “inactive”.

Regarding `CCOC1=C2CN(S(=O)(=O)c3ccc(C)cc3)[C@H](c3cccc4ccccc34)C[C@H]2C(C#N)(C#N)C(C#N)(C#N)C1`, the Potency entry is “inactive”.

On to `Cc1ccc(CNC(=O)C2CC(c3cc(C(F)(F)F)cc(C(F)(F)F)c3)=NO2)o1` (configuration not stated), for which the Potency is 7.04 µM (active).

For `O=C(N/N=C/C=C/c1ccco1)c1ccncc1`, the Potency result is “inactive”.

Take `Cc1ccc(S(=O)(=O)Nc2nc3ccccc3nc2Nc2cccc(S(=O)(=O)N3CCCC3)c2)cc1`: the Potency is 3.26 µM (active).

In the case of `CCOC(=O)/C=c1/s/c(=C/c2ccc3cc(OC)ccc3c2)c(=O)n1CC(=O)NCC1CCCO1` (configuration not stated), the Potency is 18.4 µM (active).

As for `CCC(C)Sc1ccc(-c2nc3cc(C)ccn3c2NC2CCCCC2)cc1` (configuration not stated), the Potency entry is “inactive”.

Regarding `Cc1c(/C=N\NC(=O)c2cc3ccccc3o2)c2ccccc2n1C`, the Potency is 5.59 µM (active).

Regarding `CCOC(=S)SCC(=O)N1CCc2cc(OC)ccc2C1C1C(=O)CCCC1=O` (configuration not stated), the Potency is 15.8 µM (active).

As for `COc1ccccc1-c1c(C#N)c(N)nc2c1CCc1ccccc1-2`, the Potency is 3.14 µM (active).

For the compound `O=[N+]([O-])c1cc(-c2nc(-c3ccccc3)no2)ccc1NCc1ccco1`, the Potency was 13 µM (active).

As for `CCOc1ccc(N/C=C/C(=O)c2cc(OC)c(OC)c(OC)c2)cc1`, the Potency was 15.8 µM (active).

For `Cc1cc(C)nc(NC(=S)Nc2cccc(Cl)c2Cl)c1`, the Potency entry is “inactive”.

For the compound `COc1cccc(/C=N/NC(=O)c2[nH]nc3c2CCc2ccccc2-3)c1`, the Potency is 2.5 µM (active).

In the case of `COc1ccc(C(=O)c2sc3nc(C)cc(-c4cccs4)c3c2N)cc1`, the Potency was 20.6 µM (active).

With `CCCOc1cc(N(CC)CC)ccc1/C=C(/C#N)c1nc2ccc(C)cc2[nH]1`, the Potency entry was “inactive”.

For `CCCCOc1ccc(/C=C/C2=CC(C)(C)NC(=S)N2)cc1OCC`, the Potency result is “inactive”.

For `Cc1cccc(C)c1NC(=S)NC(C)CCc1ccccc1` (configuration not stated), the Potency entry was “inactive”.

Turning to `Fc1ccc2nc3[nH]c4ccccc4c3nc2c1`, the Potency was 0.886 µM (active).

In the case of `N#CC1=C(N)Oc2cc(N)ccc2C1C1CC=CCC1` (configuration not stated), the Potency is 5.59 µM (active).

For the compound `COc1ccc(/C=C/C=C2\NC(=S)NC2=O)cc1`, the Potency entry was “inactive”.

With `Cc1[nH]c2ccccc2c1/C=N/Nc1ccc([N+](=O)[O-])cc1`, the Potency was 9.2 µM (active).

For `COC(=O)c1cc(C(=O)N2CCN(c3ccccc3OC)CC2)cc([N+](=O)[O-])c1`, the Potency was 3.96 µM (active).

On to `CCN(CC)c1ccc(/C=C/c2ccnc3ccccc23)cc1`, for which the Potency was 23.1 µM (active).

Consider `COc1cc(/C=C(\C#N)c2nc3ccccc3s2)ccc1OCC(=O)Nc1ccccc1`, for which the Potency was 15.8 µM (active).

As to `CCCCN1C(=O)/C(=C/C=C2/CC(C)(C)CN2C)SC1=S`, the Potency entry was “inactive”.

Regarding `CC(=O)c1cccc(NC(=O)C2CCCN(S(=O)(=O)c3cccc4nonc34)C2)c1` (configuration not stated), the Potency result is “inactive”.

On to `Cc1sc2nc(CSCC(=O)Nc3ccccc3C#N)[nH]c(=O)c2c1C`, for which the Potency result is “inactive”.

With `COc1ccc(-n2c(O)c(/C=N/NS(=O)(=O)c3ccc(C)c([N+](=O)[O-])c3)c3ccccc3c2=O)cc1OC`, the Potency is 6.51 µM (active).

`CC1CCN(C(=O)C(C)Sc2nc(-c3ccccc3)cc(C(F)(F)F)n2)CC1` (configuration not stated): the Potency entry was “inactive”.

For `N#Cc1c(C(F)(F)F)cc(-c2cccs2)nc1SCC(=O)Nc1ccc(Cl)cc1`, the Potency is 7.31 µM (active).

Regarding `Brc1ccc2c(c1)C(c1cccnc1)=NNC(c1cccs1)=N2`, the Potency was 14 µM (active).

Consider `Cc1ccc2c(CC(=O)NCc3ccco3)coc2c1C`, for which the Potency is 9.94 µM (active).

Consider `CN(C)c1ccc(/C=C/c2ccncc2)cc1`, for which the Potency is 9.2 µM (active).

For the compound `Nc1ccccc1C=C1Cc2ccccc2C1=O`, the Potency was 16.4 µM (active).

Source of the values: PubChem BioAssay AID651815 (National Center for Advancing Translational Sciences (NCATS), 2012).
